In the library only some 2.2% were active in any assay of this set; here they are far more common.
Nrf2 block: blocks Nrf2 signaling. AID 504444. Potency, µM (titrated, usually from 46 µM), without a hit: at the highest dose activity change, negative = inhibition, most hits filed as inhibitors. actives 2.1% (n = 360,000). A549 ARE-Fluc reporter, luciferase luminescence, 18-24 h; note: % is set by controls: 0 for no effect and ±100 for the full control effect; nearly all actives have a fitted effect of over 60% in size
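Cells were seeded and rested 2 h, then exposed to compounds for 18-24 h. CellTiter-Fluor was read first as a viability measure. BugLite was added 15 min before the final luminescent read of ARE-luciferase activity in A549 cells.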
Pin1 inhibitor: human Pin1 inhibition | Q13526 | Pin1 FP peptide displacement, HiFluor488, 10 min | Potency, µM (doses to about 115 µM), without a hit: at the top dose activity, negative = inhibition, usual class: inhibitors | actives 0.009% (n = 390,000); active = well fitted inhibition curve with a large enough effect in the polarisation, with a control signal flat, not every such curve was filed as active; inconclusive = small, poorly fitted or top-dose-only effect, or effect the other way, or a change in a side signal; inactive = no such curve, though single readings can be large or run the other way; the % refers to the polarisation; note: % is set by controls: 0 for no effect and ±100 for the full control effect
Target sequence (Q13526 whole entry, looked up): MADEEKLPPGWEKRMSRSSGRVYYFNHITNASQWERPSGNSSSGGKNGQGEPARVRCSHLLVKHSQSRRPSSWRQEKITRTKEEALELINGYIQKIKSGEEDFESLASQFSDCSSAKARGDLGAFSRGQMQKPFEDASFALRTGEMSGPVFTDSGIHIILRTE
A549 viability: A549 cytotoxicity, counter-screen for Nrf2 inhibitors. Potency, µM (top dose mostly 46 µM), without a hit: at the highest dose activity change, negative = cytotoxicity, actives largely listed as inhibitors. actives 0.16% (n = 390,000). A549 ARE-Fluc cells, CellTiter-Fluor viability, 18-24 h. AID 504648; note: % is set by controls: 0 for no effect and ±100 for the full control effect
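A549 ARE-Fluc cells in 5% FBS OPTI-MEM, 5000 cells/well, rested 2 h then exposed to compounds in concentration-response for 18-24 h at 37 °C. Viability by CellTiter-Fluor fluorescence (Ex 405/Em 525) after 30 min; luciferase luminescence (BugLite, 15 min, RT) read afterwards.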
Nrf2 activator: Nrf2 pathway activation. Potency, µM (doses to about 46.1 µM), for inactives: at the highest dose activation, actives largely listed as activators. AID 624171. actives 0.31% (n = 410,000). AREc32 ARE-luciferase reporter (MCF7-derived line), luminescence, 24 h; note: % of control where 0% means no effect; nearly all actives have a fitted effect of over 65% in size
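Luciferase luminescence (Steady-Glo, 30 min at room temperature) served as the read-out of ARE activation in AREc32 cells treated with compounds for 24 hr at 37 deg C.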
An asterisk follows results filed as active; u = inconclusive; x = not tested or not shown. Unless noted, calls come from the whole dose curve; as a rule, active = well fitted curve in the direction sought with a large enough effect; inconclusive = small, poorly fitted or top-dose-only effect, or another doubt; inactive = no such curve, though single readings can be large; an effect the other way counts as inactive or inconclusive. Potency is the fitted concentration of half-maximal effect.

SMILES | Nrf2 block | Pin1 inhibitor | A549 viability | Nrf2 activator
COc1ccc(CNC(=O)c2sc3nc4c(c(C(F)(F)F)c3c2N)CCC4)cc1OC | 23µM* | u | 0% | -1%
Cc1cccc(N2CCN(C(=O)c3ccccc3SCC(=O)N3CCCC3)CC2)c1C | 23µM* | 11% | u | 4%
COCCNC(=O)c1cccc(Nc2nc(-c3ccccc3)c3cc(Cl)ccc3n2)c1 | 15µM* | 14% | u | 2%
C=CCOC(=O)C1=C(C)NC(SCC(=O)Nc2ccc(C)c(Cl)c2)=C(C#N)C1c1ccco1 (stereo not drawn) | 6.5µM* | 5% | -23% | 3%
CC(=O)N1c2ccccc2C(=O)C1N1CCN(c2cc(Cl)ccc2C)CC1 (stereo not drawn) | -11% | 6% | 11% | 8%
CCN(CC)S(=O)(=O)c1ccc(NC(=O)c2ccc(N(C)S(C)(=O)=O)cc2)cc1 | x | 2% | u | -1%
CC(C)(C)OC(=O)NCCCCCNC(=O)c1[nH]cnc1C(=O)Nc1cccc(Cl)c1 | 21µM* | 2% | u | 0%
COc1ccc(NC(=O)c2nn(C)c3c2CS(=O)(=O)c2ccccc2-3)cc1Cl | u | 2% | 0% | 0%
O=C1CCc2cc(S(=O)(=O)Nc3ccccc3-c3ccccc3)ccc2N1 | -8% | 3% | 1% | x
Cc1ccc(OCC(=O)N/N=C\c2ccc(C)o2)c([N+](=O)[O-])c1 | 5% | 28% | 3% | 7%
CCCn1nc(NC(=O)c2cccs2)c2cc3ccccc3nc21 | 18µM* | 0% | x | 0%
CCOc1ccc2c(c1)c(=O)c(C(=O)c1ccccc1)cn2Cc1ccccc1F | 0% | u | -6% | -2%
Cc1ccc(N(C)C(=O)N2CCN(S(=O)(=O)c3ccc4ccccc4c3)CC2)cc1 | 18µM* | 0% | -17% | -1%
CCc1cc2c(=O)c(-c3nc(C)cs3)coc2cc1O | 2% | u | 1% | u
CCOC(=O)c1cc(-c2ccccc2)sc1NC(=O)COC(=O)c1ccc(Cl)c(S(N)(=O)=O)c1 | 23µM* | 2% | u | 0%
O=S(=O)(c1ccccc1)N1CCC(Oc2ccc(-n3cnnn3)cc2)CC1 | u | 0% | -6% | 3%
COc1ccc(Cn2c(SCc3ccc(C(=O)NC4CCCCC4)cc3)nc3ccncc32)cc1 | 13µM* | 24% | -5% | 7%
CCNC(=S)NNC(=O)C(c1ccccc1)c1ccccc1 | 5% | -1% | -2% | 0%
O=C(COC(=O)c1c[nH]c2ccccc12)Nc1ccccc1 | 22% | -2% | 0% | 2%
CCCCCc1c2c(cc(O)c1C(=O)O)OC(=O)c1c(cc(OC)cc1C(=O)CCCC)O2 | 11% | 18µM* | 0% | 1%
COc1ccc(OC)c(-c2csc(NC(=O)Cc3cccs3)n2)c1 | 16µM* | 3% | -6% | 7%
COc1ccc2cc(-c3cc(C(=O)OCC(=O)NC4CCS(=O)(=O)C4)c4ccccc4n3)ccc2c1 (stereo not drawn) | 12µM* | 36% | 3% | 0%
COc1cc(/C=C(\C#N)c2nc3ccccc3s2)cc([N+](=O)[O-])c1O | u | u | 21µM* | 1%
COc1ccc(-c2nc(NC(=O)c3ccc(OCC(=O)Nc4ccc(F)cc4)c(OC)c3)sc2C)cc1 | 15µM* | 4% | u | 0%
COc1ccc(-c2nc3ccc(NC(=O)COC(C)=O)cc3c(=O)n2Cc2ccccc2)cc1COc1ccc(NC(C)=O)cc1 | u | 1% | -6% | x
SMILES | Nrf2 block | Pin1 inhibitor | A549 viability | Nrf2 activator
O=C(Nc1nc2n(n1)C(c1ccccc1)C=C(c1ccccc1)N2)c1ccccc1 (stereo not drawn) | u | 50% | 20% | 0%
Cc1noc2ncnc(N3CCCC(C(=O)Nc4cccc(C(F)(F)F)c4)C3)c12 (stereo not drawn) | 5.8µM* | -15% | -12% | 3%
Cc1cccn2c(=O)c(/C=C(\C#N)c3nc4ccccc4n3C)c(Oc3ccc(Br)cc3)nc12 | 20% | u | -1% | 13%
Cc1cccc(N2CCN(c3nc4ccc(C)cc4n4cnnc34)CC2C)c1 (stereo not drawn) | u | 42% | -9% | -1%
COc1ccc(Cn2c(C)nc3c(c2=O)c2nc4ccccc4nc2n3Cc2ccco2)cc1 | 18µM* | 79% | -17% | 3%
CCOc1ccc(NC(=O)c2sc3nc4c(cc3c2N)CN(Cc2ccccc2)CC4)cc1 | 6% | 56% | 3% | 1%
CC12CCC=CC1C(c1ccc(F)c(/C=C/c3ccccc3)c1)N(Cc1ccccc1)C2=O (stereo not drawn) | 11% | 3% | 13% | x
COc1ccc(C2=Nn3c(nnc3-c3ccccc3Cl)SC2)cc1OC1CCOC1 (stereo not drawn) | 6% | 0% | 1% | 0%
Cc1nn(Cc2ccc(Cl)c(Cl)c2)c(C)c1NC(=O)c1cc(-c2ccc3c(c2)OCO3)on1 | 12µM* | 22% | u | 4%
Cc1ccc(NC(=O)c2oc3ccccc3c2NC(=O)C2CCCCC2)cc1 | -8% | 2% | 5% | 0%
Cc1cc(=O)n(Cc2ccccc2Cl)c2c1c(C)nn2-c1ccccc1 | u | 2% | 7% | 0%
Cc1ccc(S(=O)(=O)c2nnn3c2nc(Nc2ccc(C(C)C)cc2)c2sccc23)cc1C | 21µM* | -6% | 0% | -1%
CCOC(=O)CCc1cc(F)c(S(=O)(=O)N2CCN(S(=O)(=O)c3ccc4c(c3)OCCO4)CC2)cc1F | 3% | 2% | -2% | x
COc1ccccc1CCNC(=O)Cc1ccc(NC(=O)N2CCSc3ncccc32)cc1 | -5% | 3% | 6% | 0%
COc1cc(CCNC2=CC(=O)c3ncccc3C2=O)ccc1O | 13µM* | 3% | 16µM* | -3%
CC(=O)c1c(C)[nH]c(C(=O)OCC(=O)NCc2cccs2)c1C | 15µM* | 0% | -1% | 5%
CN(CC(=O)NCCc1ccc(S(N)(=O)=O)cc1)Cc1ccc(Cl)cc1Cl | 18µM* | 2% | -6% | 0%
Cc1cccc(-c2nc(CSCC(=O)N3CCN(c4ccccn4)CC3)c(C)o2)c1 | 21µM* | 3% | -9% | 0%
CCN(CC)S(=O)(=O)c1ccc(C)c(NC(=S)N2CCN(C/C=C/c3ccccc3)CC2)c1 | 12µM* | 9% | -16% | 1%
Cc1cccc(Cn2c(=O)n(CCCC(=O)NCc3ccccc3Cl)c(=O)c3ccccc32)c1 | 10µM* | -1% | -18% | 0%
Cc1ccc(COC(=O)c2ccc(-c3nnn(Cc4ccc(C)cc4)n3)cc2)cc1 | 5% | -10% | -3% | -1%
O=C(C1CCC(CNS(=O)(=O)c2cccs2)CC1)N1CCN(c2ccc(Cl)cc2)CC1 (stereo not drawn) | 8.2µM* | 7% | u | 7%
Cn1nc(CC(=O)Nc2ccc(N3CCN(C(=O)OC(C)(C)C)CC3)cc2)c2ccccc2c1=O | 10µM* | 0% | -16% | 0%
Nc1ncc(-c2cccc(-c3nn4c(=O)cc(N5CCNCC5)nc4s3)c2)cn1 | 3% | 35% | -5% | x
COc1ccc(-c2noc(CCC(=O)NCCc3cccc(C)c3)n2)cc1 | 23µM* | 1% | -9% | -1%
COc1ccc(OC)c(-c2cc(C(=O)NCc3ccco3)no2)c1 | 4% | 1% | 2% | 11µM*
Cc1c(C#N)c(NC(=O)CCl)n(Cc2cccs2)c1C | 15µM* | u | u | u
Cc1ccc(-c2nnc3ccc(SCC(=O)c4ccccc4)nn23)cc1 | 5% | 15% | -5% | x
Cc1ccc(S(=O)(=O)N2CCN(c3nc(-c4cccs4)nc4ccccc34)CC2)c(C)c1 | 1% | -1% | 0% | x

Source: PubChem BioAssay
